In PubChem BioAssay AID588 (National Center for Advancing Translational Sciences (NCATS), 2007) one finds max dye-equivalent concentration data, which are given here for 53 compounds.

The whole screen tested about 59,000 compounds, of which about 25 (0.04%) were called active. The rule behind the calls is not given here. Many of the other results were omitted from the sample, so actives are more common in it than they were.

This assay in a line: qHTS Assay for Spectroscopic Profiling in Resorufin Spectral Region. Conditions: Compound fluorescence, resorufin region 547/598 nm, buffer. The text has this: NIH Molecular Libraries Screening Centers Network [MLSCN] NIH Chemical Genomics Center [NCGC] […] Occasionally, the artifactual effect may originate from the compound#s own spectral or other biophysical properties which generally tend to track its assay concentration. Pre-screening/profiling the library with respect to the compounds# spectral properties should help one exclude false positives early on. While the most informative fluorescent profiling data set is obtained by performing a full excitation and emission scan of each well by using a monochromator-based plate reader, such an approach is practical only on a very limited scale as scanning each well requires long time. An alternative approach, applied here, is to perform plate reader scans using selected excitation and emission wavelength pairs to generate a multidimensional relational database that correlates compound concentration and the respective relative fluorescence intensity at a given wavelength set. A standard curve of resorufin present on each plate as six-point concentration series, was used to compute a normalized fluorescence response, termed dye-equivalent concentration, for each compound at each concentration.
NCGC Assay Protocol Summary: Buffer: 100 mM Tris buffer, pH 8.0 Dye standard plate: The wells in columns 1 through 4 of a Kalypsys polypropylene 1536-well compound plate were filled with standard solutions of fluorophore corresponding to the spectral region of interest. Solutions of resorufin were placed in the following wells: M1, N1: 3 mM, M2, N2: 300 uM, M3, N3: 30 uM, M4, N4: zero (DMSO), O1, P1: 3 uM, O2, P2: […], O3, P3: 300 nM, O4, P4: zero (DMSO). Assay Steps: Six uL of buffer were dispensed to 1536-well Greiner black plates. Compounds and dye standards (23 nL) were transferred via Kalypsys PinTool. The plates were incubated for 15 min at room temperature, and then read on ViewLux (Perkin-Elmer) High-throughput CCD imager using 547 nm and 598 nm excitation and emission filter set. Keywords: NIH Roadmap, MLSCN, MLI, MLSMR, qHTS, NCGC, Resorufin, Fluorescent Profiling.
In general terms: Quantitative high-throughput screening tests each substance at several concentrations.
Regarding `CC(C)(C)NC(=O)Cn1nnc(-c2ccccc2Cl)n1`, the max dye-equivalent concentration result was “inactive”.

Turning to `Cc1cc(C(F)(F)F)c(C#N)c(SCC(=O)NC2CC2)n1`, the max dye-equivalent concentration result is “inactive”.

Regarding `O=S(=O)(NCc1ccccn1)c1ccc(Br)s1`, the max dye-equivalent concentration result was “inactive”.

As to `Cc1ccc(C(=O)CS(C)(=O)=O)cc1`, the max dye-equivalent concentration entry is “inactive”.

Consider `COc1ccccc1C1/C(=C(/O)c2ccc(OC(C)C)cc2)C(=O)C(=O)N1c1cc(C)on1` (stereo not drawn), for which the max dye-equivalent concentration result was “inactive”.

In the case of `CCOC(=O)N1CCN(C(=O)Cc2ccc(-n3c(=S)[nH]c4ccccc4c3=O)cc2)CC1`, the max dye-equivalent concentration result is “inactive”.

In the case of `O=C1N=C(N2CCOCC2)CS1`, the max dye-equivalent concentration result is “inactive”.

For `O=c1c(-c2ccc(F)cc2)nc2cncnc2n1-c1ccccc1`, the max dye-equivalent concentration result is “inactive”.

Turning to `COc1ncc2nc(-c3ccc(Cl)cc3)c(=O)n(C)c2n1`, the max dye-equivalent concentration entry is “inactive”.

For `CCOCC(=O)Nc1cc(OC)c(Cl)cc1OC`, the max dye-equivalent concentration result is “inactive”.

Turning to `CC(C)C(NC(=O)c1cccc(S(=O)(=O)N2CCOCC2)c1)C(=O)NCCc1ccccn1` (stereo not drawn), the max dye-equivalent concentration entry is “inactive”.

`COc1cc(-c2noc(C3CCCN(S(=O)(=O)c4cccc(Cl)c4)C3)n2)cc(OC)c1OC` (stereo not drawn): the max dye-equivalent concentration result is “inactive”.

For `COCCNc1ccnc(-c2cccc(NS(C)(=O)=O)c2)n1`, the max dye-equivalent concentration entry was “inactive”.

For `CCC(=O)N1CCc2cc(S(=O)(=O)NC(C(=O)N3CCc4ccccc4C3)C(C)C)ccc21` (stereo not drawn), the max dye-equivalent concentration entry is “inactive”.

On to `Cc1c(-c2nn(C)c(=O)c3ccccc23)oc2ccc(F)cc2c1=O`, for which the max dye-equivalent concentration result is “inactive”.

Regarding `Cc1cc(N2C(=O)c3ccc(C(=O)NCc4ccccc4)cc3C2=O)no1`, the max dye-equivalent concentration entry was “inactive”.

Regarding `Cn1cccc1C(=O)N1CCC[C@@]2(CCN(Cc3nccs3)C2)C1`, the max dye-equivalent concentration result was “inactive”.

Turning to `CCOc1ccc(C(C)C)cc1S(=O)(=O)n1nc(C)cc1C`, the max dye-equivalent concentration result was “inactive”.

For `CCN(Cc1ccncc1)C(=O)[C@@H](CO)c1ccccc1`, the max dye-equivalent concentration entry is “inactive”.

Turning to `O=C1CSC(=O)N1CCOCCN1C(=O)CSC1=O`, the max dye-equivalent concentration entry was “inactive”.

Turning to `CCC(=O)Nc1cccc(NC(=O)CSc2nnnn2C2CCCC2)c1`, the max dye-equivalent concentration result is “inactive”.

`CCOCCc1c(O)nc(SCC(=O)NCc2ccco2)[nH]c1=O`: the max dye-equivalent concentration entry is “inactive”.

As for `C=CCn1c(SCC(=O)NC23CC4CC(CC(C4)C2)C3)nc(O)cc1=O`, the max dye-equivalent concentration entry is “inactive”.

For the compound `Cc1ccc(-n2c(Cc3cccs3)nnc2SCC(=O)OC(C)C)cc1`, the max dye-equivalent concentration entry is “inactive”.

As to `CCCOc1ccccc1-c1nc(SCCC(=O)O)n[nH]1`, the max dye-equivalent concentration result was “inactive”.

Take `COc1ccccc1N1CC(O)=C(c2nc3ccccc3s2)C1=N`: the max dye-equivalent concentration result is “inactive”.

Consider `O=C(CCCn1c(SCC(=O)c2ccc(F)cc2)nc2ccccc2c1=O)NCc1ccco1`, for which the max dye-equivalent concentration result was “inactive”.

With `CCc1c(C)nc2ncnn2c1N1CCC(C(=O)NCc2ccc3c(c2)OCO3)CC1`, the max dye-equivalent concentration result was “inactive”.

In the case of `CCOc1cc(C2C(C(=O)OC)=CN(C3CCCC3)C=C2C(=O)OC)cc(Br)c1O`, the max dye-equivalent concentration entry is “inactive”.

Consider `CC(=O)N1CCC(C(=O)Nc2nc(-c3ccccc3)ns2)CC1`, for which the max dye-equivalent concentration result is “inactive”.

Take `CCN1C(=O)/C(=C\N2CCN(c3cccc(Cl)c3)CC2)SC1=S`: the max dye-equivalent concentration result is “inactive”.

With `Cc1ccc(S(=O)(=O)NCCN2CCOCC2)cc1C`, the max dye-equivalent concentration result is “inactive”.

In the case of `O=C(CCCn1c(=O)oc2ccccc21)Nc1cccnc1`, the max dye-equivalent concentration result is “inactive”.

Turning to `COCCn1c(=O)c(-c2ccccc2)nc2cnc(N3CCOCC3)nc21`, the max dye-equivalent concentration result was “inactive”.

Consider `CC(CCO)Nc1nc2c([nH]1)c(=O)n(C)c(=O)n2C` (stereo not drawn), for which the max dye-equivalent concentration result is “inactive”.

Turning to `COCCNc1ncnc2ccc(-c3ccccc3CN(C)C)cc12`, the max dye-equivalent concentration entry is “inactive”.

As to `Fc1ccccc1CCNc1nnnn1-c1ccccc1`, the max dye-equivalent concentration result is “inactive”.

For the compound `CCN(CC(=O)NC(C)C)C(=O)CCNC(=O)c1ccc(Cl)cc1`, the max dye-equivalent concentration entry was “inactive”.

Turning to `COCCNC(=O)c1snc2ccc(Cl)cc12`, the max dye-equivalent concentration result is “inactive”.

With `CC(C)C(c1nnnn1C1CCCC1)N1CCN(c2ccccc2F)CC1` (stereo not drawn), the max dye-equivalent concentration entry was “inactive”.

Take `COc1ccc(-c2c3c(=O)n(C)c(=O)n(C)c3cn2NC(C)=O)cc1`: the max dye-equivalent concentration result is “inactive”.

In the case of `Cc1ccc(F)cc1NC(=O)c1cccc(N(C)C)c1`, the max dye-equivalent concentration result was “inactive”.

`Cc1nc2ccccc2cc1O`: the max dye-equivalent concentration result is “inactive”.

Regarding `CCN(CC)Cc1c(C(=O)OC)nnn1-c1nonc1N`, the max dye-equivalent concentration result is “inactive”.

For `Cc1ccc(N2CCN(c3ccc(C)cc3)C2c2ccccn2)cc1`, the max dye-equivalent concentration entry was “inactive”.

Turning to `COCCn1c(=O)[nH]c2cc(C(=O)NCc3cccnc3)ccc2c1=O`, the max dye-equivalent concentration result was “inactive”.

Regarding `COC(=O)c1ccc(Oc2nc(Nc3ccc(F)cc3)nc(N3CCCC3)n2)cc1`, the max dye-equivalent concentration result is “inactive”.

As for `Cc1cc(=O)n2nc(N3CCCC(C(=O)NCCC4=CCCCC4)C3)sc2n1` (stereo not drawn), the max dye-equivalent concentration entry was “inactive”.

Regarding `CCS(=O)(=O)N1CCC(C(=O)N2CCN(c3ccccc3)CC2)CC1`, the max dye-equivalent concentration result is “inactive”.

Turning to `C=CCC(NCCCO)c1cccc(OC)c1OC` (stereo not drawn), the max dye-equivalent concentration entry is “inactive”.

Take `O=C(Cn1c(=S)nc2ccccn21)N1CCc2ccccc2C1`: the max dye-equivalent concentration entry was “inactive”.

On to `O=C(NC1CCCCC1)c1ccc2c(=O)n(CC3CCCO3)c(=O)[nH]c2c1` (stereo not drawn), for which the max dye-equivalent concentration result was “inactive”.

As for `NS(=O)(=O)c1cc2c(cc1Cl)NC(C(Cl)Cl)NS2(=O)=O` (stereo not drawn), the max dye-equivalent concentration result was “inactive”.
